Bioassay records deposited in PubChem BioAssay by The Scripps Research Institute Molecular Screening Center.
sPLA2-III inh: Inhibits HGIII-sPLA2 liposome hydrolysis, primary screen. inhibition, % at 12.2 µM. AID 743126. 0.56% of 370,000 active. Q9NZ20. QFRET BODIPY PC-A2 liposome hydrolysis, fluorescence;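 active = inhibition above mean plus 3 SD of compounds lying within the high and low control bounds, cut at about 19% in these data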
ADAM10 inh: inhibitors of human ADAM10 | O14672 | recombinant ADAM10, EDANS/DABCYL FRET peptide cleavage, 3 h | inhibition, % at 7 µM | 0.62% of 370,000 active | AID 720582;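 active = inhibition above a per-campaign cutoff equal to the mean of compounds falling between control-based bounds plus 3 SD, cut at about 20% in these data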
PLC-gamma1 inh: PLC-gamma1 (human) inhibition, primary screen; P19174; purified PLC-gamma1, fluorogenic substrate, fluorescence; inhibition, % at 12.2 µM; 0.84% of 370,000 active; AID 720700; in the data active = inhibition above about 9.5%
KLK7 zymogen act: proKLK7 (human) activation, primary screen | P49862 | purified proKLK7, EDANS-DABCYL substrate fluorescence; 100% is mature enzyme control, 0% vehicle | activation, % at 7 µM | 0.9% of 370,000 active | AID 652039;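 active = activation above the mean of all tested compounds plus 3 SD, computed per campaign excluding outliers beyond control limits, cut at about 13% in these data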
PLC-beta3 inh: blocks human PLC-beta3 enzyme activity; Q01970; Purified PLC-beta3, fluorogenic substrate, fluorescence; inhibition, % at 12.2 µM; 0.18% of 370,000 active; AID 720704; in the data active = inhibition above about 11%
ADAM17 inh: inhibitors of human ADAM17 | P78536 | recombinant ADAM17, EDANS/DABCYL FRET peptide cleavage | inhibition, % at 6.95 µM | 0.83% of 370,000 active | AID 720648;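 active = inhibition above the mean of compounds lying between control limits plus 3 SD, set per campaign, cut at about 8.5% in these data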
ADAM10 confirm: confirmation of inhibitors of human ADAM10; shares compounds with ADAM10 inh; ADAM10 QFRET peptide cleavage, EDANS fluorescence; inhibition, % at 6.95 µM; 1% of 2,100 active;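 active = inhibition above about 20% chosen separately for each screening run, limit read from the data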
ADAM17 ctr: ADAM17 inhibition, counter-screen for ADAM10 exosite hits | shares compounds with ADAM10 inh | ADAM17 QFRET peptide cleavage, EDANS fluorescence | inhibition, % at 6.95 µM | 0.5% of 2,100 active;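 active = mean triplicate inhibition above the solvent-only control wells' mean plus 3 SD, cut at about 12% in these data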
Numbers stand for hits; n = inactive; x = no result given. Rows were chosen to be rich in hits. Some 3.4% of all compounds tested hit in one or more screens of this group.

SMILES	sPLA2-III inh	ADAM10 inh	PLC-gamma1 inh	KLK7 zymogen act	PLC-beta3 inh	ADAM17 inh	ADAM10 confirm	ADAM17 ctr
COc1cc(NC(=O)C(OC(=O)CNC(=O)c2ccccc2)c2ccccc2)cc(C(F)(F)F)c1 (stereo unspecified)	n	28.6	n	x	n	14.9	n	n
Cc1ccc(S(=O)(=O)N(C)c2ccc(OCc3cccc(C)c3)cc2)cc1	n	n	n	n	n	n	x	x
O=C(NC1CCSc2ccccc21)c1ccccc1Br (stereo unspecified)	n	n	n	n	n	n	x	x
CCc1nc2nc(C)c(NS(=O)(=O)c3ccc(Cl)cc3)c(=O)n2[nH]1	n	n	n	n	n	n	x	x
NC(=O)c1c(NC(=O)c2ccncc2)sc2c1CCCCCC2	n	n	n	n	n	n	x	x
COCCN1C(=O)N(c2cccc(OC)c2)C(=O)C1CC(=O)Nc1ccc(OC)cc1 (stereo unspecified)	n	n	n	n	n	n	x	x
CCN(c1ccccc1)S(=O)(=O)c1ccc(Cl)c(NC(=O)COC(=O)c2ccc(O)cc2)c1	n	20	n	n	n	n	n	n
CCOC(=O)c1cccc(NC(=O)c2ccc(N(C)C)cc2)c1	n	n	n	n	n	n	x	x
C#CCOCCOCCOCCNc1nc(N2CCN(C(=O)CCCCCCCCCCNC(=O)[C@@H](CCSC)n3cc(CCO)nn3)CC2)nc(N2CCN(C(=O)CCCCCCCCCCNC(=O)[C@@H]([C@H](C)O)n3cc(C)nn3)CC2)n1	n	20	n	n	n	n	n	n
O=C(O)C(Nc1nc(C(F)(F)F)nc2ccccc12)c1ccccc1 (stereo unspecified)	n	19.8	n	n	n	n	n	n
COc1ccccc1-n1cnc(N)c1C(C)=O	n	n	n	n	n	n	x	x
C=CC[C@@H](CC(=O)N[C@@H](CO)Cc1ccccc1)C(=O)N[C@@H](COC(=O)[C@@H](CC=C)Cc1ccc(F)cc1)Cc1c[nH]c2ccccc12	n	n	n	n	n	n	x	x
O=C(CCc1ccc(S(=O)(=O)NC2CCCCC2)cc1)N(Cc1ccccc1)Cc1ccccc1	n	21	n	n	n	n	n	n
Nc1cccc(CCc2ccncc2)c1	n	21.1	n	n	n	n	n	n
COc1cccc(NC(=O)CN2C(=O)CSc3ccc(S(=O)(=O)N4CCC(C)CC4)cc32)c1	n	21	n	n	n	n	n	n
Cc1ccc(-c2nc3ncccn3c2NC(=O)c2cccc(C)c2)cc1	n	n	n	n	n	n	x	x
O=C(Oc1cccc2c(O)cccc12)c1ccccc1	n	23	n	n	n	n	n	n
Cc1occc1C(=O)NNC(=O)C(c1ccccc1)c1ccccc1	n	28	n	n	n	n	n	n
CCN(C(=O)CC(C)C)c1nnc(Cn2nnc3ccccc32)s1	n	n	n	n	n	n	x	x
O=[N+]([O-])c1ccc(F)c(CN2CCN(c3ncc(Cc4ccccc4)cn3)CC2)c1	n	n	n	n	n	n	x	x
Cc1ccc(C(=O)N2CCN(Cc3ccc4c(c3)OCO4)CC2)cc1C	n	n	n	n	n	n	x	x
Cc1noc(C)c1NC(=O)Nc1cccc2c1O[C@@H](CN(C)C(=O)Nc1ccc3c(c1)OCO3)[C@@H](C)CN([C@H](C)CO)C2=O	n	n	n	n	n	n	x	x
Cc1cc(S(=O)(=O)N2CCc3ccccc3C2)ccc1F	n	22.3	n	n	n	n	n	n
CC1(C)CC(=O)c2c(oc3cc(O)c(O)cc23)C1	n	21	n	n	n	n	n	n
CCCNC(=O)COC(=O)C1CCN(S(=O)(=O)c2ccc3c(c2)OCCO3)CC1	n	n	n	n	n	n	x	x
SMILES	sPLA2-III inh	ADAM10 inh	PLC-gamma1 inh	KLK7 zymogen act	PLC-beta3 inh	ADAM17 inh	ADAM10 confirm	ADAM17 ctr
Cc1c(C(=O)N(C)Cc2ccc(OC(F)F)cc2)oc2ccccc12	n	19.8	n	n	n	n	n	n
O=C(CN1CCN(c2ccccn2)CC1)Nc1ccc(F)cc1F	n	n	n	n	n	n	x	x
COc1ccc2nc(SCC(=O)Nc3ccc(S(=O)(=O)N4CCCC4)cc3)c(C#N)cc2c1	n	71.7	n	n	n	n	20.1	n
CN(C)/C=C1/C=C(C=O)OC1=O	n	n	n	n	n	n	x	x
COCCCNC(=O)Cn1cc2c(n1)CCC(C)C2 (stereo unspecified)	n	87	n	n	n	n	n	n
CC(=O)NC(c1ccc(F)c(F)c1)c1nc(-c2cccc(C(C)C)c2)cs1 (stereo unspecified)	n	20	n	n	n	n	n	n
COc1ccc2cc(C(=O)C3CCCN(C(=O)c4cc5nc(C)cc(C)n5n4)C3)ccc2c1 (stereo unspecified)	n	n	n	n	n	n	x	x
O=C(CNC(=O)c1ccccc1)OC(C(=O)c1ccccc1)c1ccccc1 (stereo unspecified)	n	n	n	n	n	n	x	x
O=C(Nc1ccc(OCC(F)(F)C(F)F)c(C(F)(F)F)c1)c1ccc(Cl)cc1	n	25	n	n	n	n	n	n
CCOC(=O)CNC(=O)N(C)[C@H]1C[C@H]2c3[nH]c4c(-c5ccccc5)cccc4c3CCN2C(=O)[C@H]1[C@H](C)O	n	n	n	n	n	n	x	x
CC1CCN(CCCNC(=O)c2ccc3c(=O)n(Cc4ccc(Cl)cc4)c(=S)[nH]c3c2)CC1	n	n	n	n	n	n	x	x
CN(C)c1ccc(N=Nc2ccccc2Br)cc1	n	n	n	n	n	n	x	x
CCOC(=O)[C@H]1[C@H]2COc3ccc(Br)cc3[C@@H]2N2C(=O)c3cc(F)c(F)cc3NC(=O)[C@@]12C	n	n	n	n	n	n	x	x
Cc1ccc(S(=O)(=O)NCC(c2ccco2)N2CCc3ccccc32)cc1 (stereo unspecified)	n	n	n	n	n	n	x	x
C[C@H](CO)N1C[C@H](C)[C@@H](CN(C)C(=O)Cc2ccccc2)OCc2cn(nn2)CCCC1=O	n	n	n	n	n	n	x	x
O=C(COC(=O)C1=COCCO1)Nc1cccc(Oc2ccccc2)c1	n	n	n	n	n	n	x	x
CCOC(=O)[C@]12CCC=C1N(Cc1ccc(Cl)cc1Cl)C(=O)[C@H](CC(=O)NCc1ccc(OC)c(OC)c1)C2	n	20	n	n	n	n	n	n
CC(Oc1ccccc1Cl)C(=O)Nc1ccc(S(=O)(=O)Nc2nccs2)cc1 (stereo unspecified)	n	51	n	n	n	n	n	n
